Molecules are shown by their SMILES. The campaign covered roughly 65,000 compounds. About 2,100 (3.2%) showed an effect of 50% or more. The median lay at about -52%. The full list was thinned out, with strong results kept by preference.

The test has as its system Plasmodium falciparum. Nature of the test: Screen against P. falciparum Asexual Blood Stage (ABS), at 5uM. Format: functional, Dd2. The settings on record: tested at 5 uM.
With `COCCN1C[C@@H]2[C@@H](OC)CCN(C(=O)Cc3ccsc3)[C@@H]2C1`, the INHIBITION is reported as 19.2%.

On to `CCc1noc(CN(C)CCC(=O)Nc2ccc(C#N)c(Cl)c2)n1`, for which the INHIBITION was 11.3%.

Turning to `O=C(C1CNCCO1)N1CCCC(c2ccccc2)(c2ccccc2)C1` (stereo unspecified), the INHIBITION was 79.5%.

As to `Cc1ccc2c(n1)N(CC1CC1)CCN(Cc1ccco1)C2`, the INHIBITION is recorded as -45.2%.

Consider `COc1cc(CNCC(C)O)cc(Cl)c1OCc1ccc(C)cc1` (stereo unspecified), for which the INHIBITION is recorded as 73.9%.

For the compound `Cc1noc(C)c1CN1CCO[C@H]2CN(C(=O)N3CCCC3)C[C@H]21`, the INHIBITION is on record as -14.9%.

On to `Fc1ccc2[nH]c3c(c2c1)CCN1C(c2ccncc2)N2CCC31CC2` (stereo unspecified), for which the INHIBITION was 89.6%.

For the compound `CC(C)C1CN(c2cccc(C#N)n2)CCCN1Cc1ccc(F)cc1` (stereo unspecified), the INHIBITION is recorded as 91.3%.

`CCc1noc(CN2CCN(C(=O)Cc3ccc(F)cc3)CC2)n1`: the INHIBITION is recorded as -9.72%.

In the case of `CCc1cc(CNCc2ccccc2N(C)C2CCN(C)CC2)on1`, the INHIBITION is reported as 74.5%.

On to `O=C1NC2(CCNCC2)CC1c1cccnc1` (stereo unspecified), for which the INHIBITION is recorded as -11.2%.

On to `CCN1CCC2(CC1)NC(=O)c1cc(Br)ccc1-n1nnnc12`, for which the INHIBITION was -47.7%.

With `Cc1n[nH]c2c1C(c1cccnc1)SCC(=O)N2` (stereo unspecified), the INHIBITION is -32.5%.

With `Cc1ccc(CNC2CC3(CCN(CCO)CC3)c3ccccc32)s1` (stereo unspecified), the INHIBITION is reported as 85.4%.

For the compound `Cc1cccc(CN2C[C@@H](NC(=O)C3CCC3)[C@H]3COC[C@H]32)n1`, the INHIBITION is reported as -50.1%.

With `CCN(CC)c1nc(Nc2cccc(C(C)O)c2)nc2ccccc12` (stereo unspecified), the INHIBITION was 84.5%.

Take `CN(C)CCN1CCC(NC2CSCCc3ccccc32)CC1` (stereo unspecified): the INHIBITION is given as 76.5%.

As for `Fc1cnc(N2CC3(CCN(CC4CC4)C3)C2)nc1`, the INHIBITION is on record as -62.7%.

In the case of `CC1(c2ccccc2)CCCN(Cc2cncn2C2CCCC2)C1` (stereo unspecified), the INHIBITION is 91%.

`Cc1nc(CN2CCC3(C2)CN(C(=O)c2conc2C)C3)cs1`: the INHIBITION is on record as -65.1%.

On to `O=C(c1ccncc1)N1CCN2C[C@H](Oc3cccnc3)C[C@H]2C1`, for which the INHIBITION is reported as -77%.

In the case of `Cc1n[nH]c2c1C(c1ccc3c(c1)OCCO3)SCC(=O)N2` (stereo unspecified), the INHIBITION is 8.75%.

For the compound `CCCN1CC[C@@H]2OC[C@H](C(=O)Nc3cccnc3)C[C@@H]2C1`, the INHIBITION is listed as -131%.

Regarding `CSC1(CNC(=O)NC(C)Cc2cccc(F)c2)CCOCC1` (stereo unspecified), the INHIBITION is reported as -25.5%.

Consider `Cc1cc(CN2CCc3nc(-c4ccncc4)nc(O)c3CC2)c(C)s1`, for which the INHIBITION amounted to 91%.

`O=C(NCCc1ccccn1)[C@@]12CCO[C@@H]1CCN(C1CCC1)C2`: the INHIBITION was found to be 44.6%.

`CCCN(CC)c1cc(C2CCNCC2)nc(C)n1`: the INHIBITION is -70.1%.

Take `O=C(c1ccncc1F)N1C[C@@H]2OCCN(CC3CC3)[C@@H]2C1`: the INHIBITION is recorded as -66.6%.

Turning to `Cc1cnn(CCNCc2nccn2Cc2ccccc2)c1`, the INHIBITION was determined as 83%.

In the case of `CC(C)(C)n1ncc2c1NC(=O)CSC2c1ccsc1` (stereo unspecified), the INHIBITION is reported as -82.3%.

Regarding `CCc1nnc(NC(=O)CCN2CC=C(c3cnn(C)c3)CC2)s1`, the INHIBITION is listed as -25.3%.

As for `Cc1cc(C)c(CNc2ncnc3ccccc23)c(=O)[nH]1`, the INHIBITION worked out at 14.5%.

As for `CNc1nc(C)cc(NC2CCCN(C3Cc4ccccc4C3)C2)n1` (stereo unspecified), the INHIBITION worked out at 89.5%.

In the case of `CC(C)C(=O)N1CCCC2(CCCN2Cc2cccnc2)C1` (stereo unspecified), the INHIBITION was -13.9%.

With `CO[C@H]1CCN(Cc2ccccn2)[C@@H]2CN(Cc3ccco3)C[C@H]12`, the INHIBITION is on record as 67.7%.

For the compound `CN1CCC2(COCc3cnc(-c4ccccc4)nc32)C1` (stereo unspecified), the INHIBITION is -45%.

With `CC1(C)CC(N(Cc2cccnc2)Cc2cccc(F)c2)CC(C)(C)N1`, the INHIBITION is reported as 76.6%.

As to `Cc1nc(CCN)cc(N2CCC(O)(c3ccc(Cl)cc3)CC2)n1`, the INHIBITION came to 91.7%.

As for `CCCn1ncc(CN2CCCC(C(=O)c3ccc(SC)cc3)C2)c1C` (stereo unspecified), the INHIBITION worked out at 65.8%.

As for `CC(=O)C1(c2ccccc2)CCN(C(=O)c2ccn3nnnc3c2)CC1`, the INHIBITION is listed as -138%.

In the case of `CCOc1ccc2ccccc2c1CNCC1CCS(=O)(=O)C1` (stereo unspecified), the INHIBITION is 74.9%.

In the case of `c1ccc(CCN2C[C@@H]3OCCN(c4ncccn4)[C@@H]3C2)cc1`, the INHIBITION is -64.6%.

Consider `c1cncc(-c2ccc3c(c2)C2(CCNCC2)CC3)c1`, for which the INHIBITION was 71.1%.

For the compound `COc1cccc([C@@H]2CCN(Cc3cccc(C)n3)C[C@H]2O)c1`, the INHIBITION is reported as -29.5%.

Take `c1cc(CN2CCO[C@H]3[C@H](OCC4CCCC4)CC[C@@H]32)ccn1`: the INHIBITION is reported as -71.1%.

With `Cc1nc2c(c(NCc3ccc(-c4ccccn4)s3)n1)CCNCC2`, the INHIBITION is listed as 73.6%.

For the compound `COc1cc(CNC(C)Cn2ccnc2)cc2c1OCO2` (stereo unspecified), the INHIBITION is recorded as -46.3%.

On to `Cn1cc(CN2CC[C@@H]3[C@@H]2CCN3C(=O)Cc2cccc(F)c2)cn1`, for which the INHIBITION was -39.1%.

On to `CN1CCC(N(Cc2ccco2)S(=O)(=O)c2ccc(Br)cc2Cl)CC1`, for which the INHIBITION worked out at 74.7%.

In the case of `COc1c(CNCCc2c[nH]c3cc(F)ccc23)c(C)nn1C`, the INHIBITION stood at 50%.

With `CCOCC(O)CN1CCN(C(=O)Cc2ccc3c(c2)CCO3)CC1` (stereo unspecified), the INHIBITION amounted to -3.91%.

The values are drawn from ChEMBL document CHEMBL4513216, “Probing the Open Global Health Chemical Diversity Library for Multistage-Active Starting Points for Next-Generation Antimalarials” (ACS Infect Dis, 2020).
